Experimental findings from the supplement of paper PMC6522484 are described below.

In test [1] the test system is DLD1. The test can be described thus: cell viability (CellTiter-Glo) relative to plate median (fraction of plate median); higher = more viable cells. Conditions: 5 µM; treatment time 24 h; reporter: 7TFP. Put shortly:
(§1)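 On parallel plates, a Tecan F500 reader recorded either firefly luciferase or CellTiterGlo luminescence. The plates held colorectal cancer cells stably transduced with lentiviral TCF/Wnt firefly luciferase reporters (7TFP or TCF4/Wnt), seeded in 384-well format and treated 24 h later with library compounds at a final 5 µM for 24 h. Per-well signals were normalised to the plate median (webcellHTS2, additive, no log transformation), and two independent replicates were averaged.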
Background: Cellular ATP, detected with luciferase, serves as a proxy for viable cell number.

Another test concerns HCT116. The description is as above. To be noted: 5 µM; treatment time 24 h; reporter: TCF4/Wnt. Put shortly: as §1
Test [2] deals with SW480. The description is as above. Conditions: 5 µM; treatment time 24 h; reporter: 7TFP. The method in brief:
as §1

Test [3] relates to DLD1. Briefly: TCF/Wnt firefly luciferase reporter signal relative to plate median (fraction of plate median); higher = higher Wnt reporter signal. Conditions: 5 µM; treatment time 24 h; reporter: 7TFP. Put shortly: as §1
Test [4] relates to SW480. The description is as above. Conditions: 5 µM; treatment time 24 h; reporter: 7TFP. Put shortly: as §1

Each structure is given as a SMILES string. ± gives the standard deviation of the averaged measurements.

In the case of `COc1ccc2c(c1)OC/C(=C/c1ccc(OC)c(OC)c1)C2=O`, the cell viability was determined as 0.936 ± 0.028 with DLD1 [1], 0.989 ± 0.086 with HCT116 and 0.966 ± 0.028 in the test with SW480 [2]. In addition, the “TCF/Wnt firefly luciferase reporter signal” value came to 0.92 ± 0.021 in the test with DLD1 [3] and 0.972 ± 0.083 in the test on SW480 [4].
The corresponding values for `C=CCCCCCCCCCCCc1ccco1` are 0.98 ± 0.085, 1 ± 0.069, 1.01 ± 0.035, 0.854 ± 0.0099 and 0.957 ± 0.028.
Regarding `CC1(C)S[C@@H]2[C@H](NC(=O)[C@H](NC(=O)N3CCNC3=O)c3ccccc3)C(=O)N2[C@H]1C(=O)O`, the cell viability with DLD1 [1] came to 1.07 ± 0.014; with HCT116, 0.988 ± 0.0042; in the test with SW480 [2] it was 0.956 ± 0.046. For the same molecule, the “TCF/Wnt firefly luciferase reporter signal” value stood at 0.903 ± 0.0099 with DLD1 [3] and 0.919 ± 0.053 in the test with SW480 [4].
The corresponding values for `Cc1cc(C(C)(C)C)c(O)c(C)c1CC1=NCCN1` are 0.977 ± 0.047, 0.895 ± 0.016, 0.972 ± 0.035, 1.15 ± 0.13 and 1.065 ± 0.0071.
`CC(=O)O[C@H]1C[C@@H]2CC[C@@H]3[C@H](CC[C@@]4(C)[C@H]3C[C@H]([N+]3(C)CCCCC3)[C@@H]4OC(C)=O)[C@@]2(C)C[C@@H]1N1CCCCC1`: the cell viability came to 0.976 ± 0.077 in the test on DLD1 [1], 1.03 in the test with HCT116 and 1.004 ± 0.0092 with SW480 [2]. Further, the “TCF/Wnt firefly luciferase reporter signal” value in the test on DLD1 [3] stood at 1.03 ± 0.1; in the test on SW480 [4], 1.1 ± 0.014.
The like results for `COc1ccc2c(c1)OC/C(=C\c1ccc(OC)c(O)c1)C2=O` were, in that order, 0.933 ± 0.054, 1.02, 1.03 ± 0.035, 0.972 ± 0.11 and 0.98 ± 0.086.
The like results for `Nc1cc(C(Cl)=C(Cl)Cl)c(S(N)(=O)=O)cc1S(N)(=O)=O` were, in that order, 0.9995 ± 0.00071, 1.125 ± 0.0071, 1.03 ± 0.014, 1.17 ± 0.11 and 1.1 ± 0.078.
The like results for `O=C(O)c1cc(O)ccc1O` were, in that order, 0.954 ± 0.0099, 0.999 ± 0.059, 1.005 ± 0.0071, 1.04 ± 0.069 and 1.09.
For `CN1CCN(C2=Nc3ccccc3Oc3ccc(Cl)cc32)CC1`, the cell viability in the test with DLD1 [1] is 0.901 ± 0.22; with HCT116 it was 0.971 ± 0.055; in the test on SW480 [2] it was 0.927 ± 0.0028. In addition, the “TCF/Wnt firefly luciferase reporter signal” value in the test with DLD1 [3] turned out to be 0.898 ± 0.21; in the test with SW480 [4], 0.89 ± 0.12.
With `NC1(C(=O)O)CC1`, the cell viability with DLD1 [1] came out at 0.997 ± 0.061; in the test with HCT116, 0.9665 ± 0.0021; in the test on SW480 [2], 0.9795 ± 0.0064. The results for the “TCF/Wnt firefly luciferase reporter signal” value with DLD1 [3] and with SW480 [4] were 0.885 ± 0.045 and 0.919 ± 0.059, respectively.
The like results for `N[C@@H](Cc1ccc(O)c(O)c1)C(=O)O` were, in that order, 1.075 ± 0.0071, 1.03 ± 0.064, 0.99 ± 0.071, 1.01 ± 0.04 and 1.09 ± 0.042.
Take `NC(Cn1ccc(=O)c(O)c1)C(=O)O` (stereo not given): the results for the cell viability with DLD1 [1], in the test with HCT116 and in the test on SW480 [2] were 0.987 ± 0.076, 0.8415 ± 0.00071 and 0.989 ± 0.044, respectively. Moreover, the “TCF/Wnt firefly luciferase reporter signal” value in the test on DLD1 [3] stood at 0.85 ± 0.016; in the test with SW480 [4] it was 0.947 ± 0.12.
Consider `O=C(O)c1ccc2c(c1)OCO2`, for which the cell viability with DLD1 [1] was 0.927 ± 0.12; with HCT116, 1.09 ± 0.078; in the test with SW480 [2], 0.948 ± 0.033. The “TCF/Wnt firefly luciferase reporter signal” value is 0.927 ± 0.022 with DLD1 [3] and 0.866 ± 0.12 in the test on SW480 [4].
Turning to `C1CCC(C(CC2CCCCN2)C2CCCCC2)CC1` (stereo not given), the cell viability in the test on DLD1 [1] came to 1.05 ± 0.05; in the test on HCT116, 0.983 ± 0.052; in the test on SW480 [2], 1.12 ± 0.021. Moreover, the “TCF/Wnt firefly luciferase reporter signal” value with DLD1 [3] was 0.971 ± 0.013; with SW480 [4] it was 1.03.
For the molecule `CCN(CC)CCOC(=O)C(Cc1cccc2ccccc12)CC1CCCO1` (stereo not given), the values for the cell viability in the test on DLD1 [1], with HCT116 and with SW480 [2] were 1.095 ± 0.0071, 1.02 ± 0.034 and 1.02 ± 0.033, respectively. Also, the “TCF/Wnt firefly luciferase reporter signal” value with DLD1 [3] was 0.874 ± 0.072; in the test with SW480 [4] it was 1.22 ± 0.37.
The corresponding values for `CN1CCOC(c2ccccc2)c2ccccc2C1` (stereo not given) are 0.915 ± 0.048, 0.997 ± 0.1, 1 ± 0.014, 0.9875 ± 0.0035 and 0.883 ± 0.12.
Regarding `O=C(O)c1cc(O)c(=O)c2c(O)c(O)ccc2c1`, the cell viability in the test with DLD1 [1] came to 1.02 ± 0.028; with HCT116, 1.04 ± 0.12; with SW480 [2], 1.01 ± 0.035. For the same molecule, the “TCF/Wnt firefly luciferase reporter signal” value in the test on DLD1 [3] came to 1.05 ± 0.035; with SW480 [4] it was 1.02 ± 0.021.
The like results for `COc1cc(C)c(C(=O)Oc2cc(C)c(C(=O)O)c(O)c2C)c(OC)c1C` were, in that order, 0.961 ± 0.033, 1.025 ± 0.0071, 0.987 ± 0.047, 0.953 ± 0.034 and 1 ± 0.099.
The like results for `COc1ccc(-c2cc(=O)c3c(OC)c(OC)c(OC)c(OC)c3o2)cc1OC` were, in that order, 0.9 ± 0.064, 0.914 ± 0.059, 1.04 ± 0.067, 0.951 ± 0.034 and 0.992 ± 0.011.
The corresponding values for `CCCCNc1cc(C(=O)O)cc(S(N)(=O)=O)c1Oc1ccccc1` are 1.015 ± 0.0071, 0.947 ± 0.022, 1.04 ± 0.035, 1.03 ± 0.16 and 1.06 ± 0.057.
In the case of `C[C@H]1O[C@@H](O[C@H]2[C@@H](O)C[C@H](O[C@H]3[C@@H](O)C[C@H](O[C@H]4CC[C@@]5(C)[C@H](CC[C@@H]6[C@@H]5C[C@@H](O)[C@]5(C)[C@@H](C7=CC(=O)OC7)CC[C@]65O)C4)O[C@@H]3C)O[C@@H]2C)C[C@H](O)[C@@H]1O`, the cell viability in the test with DLD1 [1] stood at 0.838 ± 0.068; in the test on HCT116, 0.282 ± 0.23; in the test with SW480 [2], 0.855 ± 0.053. The “TCF/Wnt firefly luciferase reporter signal” value in the test on DLD1 [3] stood at 0.151 ± 0.15; in the test with SW480 [4], 0.221 ± 0.094.
On to `Nc1ccc(C(=O)O)cc1`, for which the cell viability in the test on DLD1 [1] came out at 0.9785 ± 0.00071; in the test on HCT116 it was 0.996 ± 0.034; in the test with SW480 [2], 0.974 ± 0.013. Further, the “TCF/Wnt firefly luciferase reporter signal” value in the test on DLD1 [3] is 1.03 ± 0.035; with SW480 [4] it was 0.965 ± 0.12.
Consider `COc1ccc(-c2cc(=O)c3c(O)c(OC)c(OC)c(OC)c3o2)cc1`, for which the values for the cell viability in the test on DLD1 [1], with HCT116 and in the test with SW480 [2] were 1.01 ± 0.032, 1.04 ± 0.072 and 1.02 ± 0.055, respectively. In addition, the “TCF/Wnt firefly luciferase reporter signal” value in the test on DLD1 [3] was found to be 0.953 ± 0.062; with SW480 [4], 1.01 ± 0.021.
The corresponding values for `COc1ccc(C2C(=O)c3ccccc3C2=O)cc1` are 0.997 ± 0.061, 0.984 ± 0.08, 1.01 ± 0.045, 0.933 ± 0.095 and 0.94 ± 0.021.
The corresponding values for `C[C@H]1c2cccc(O)c2C(=O)C2=C(O)[C@]3(O)C(=O)C(C(N)=O)=C(O)[C@@H](N(C)C)[C@@H]3[C@@H](O)[C@@H]21` are 0.942 ± 0.096, 0.964 ± 0.033, 0.975 ± 0.0028, 0.967 ± 0.23 and 1.03 ± 0.18.
As for `Cn1nnnc1SCC1=C(C(=O)O)N2C(=O)[C@@H](NC(=O)[C@H](O)c3ccccc3)[C@H]2SC1`, the figures for the cell viability with DLD1 [1], with HCT116 and with SW480 [2] were 1.05 ± 0.064, 0.949 ± 0.03 and 1.01 ± 0.037, respectively. The entries for the “TCF/Wnt firefly luciferase reporter signal” value in the test with DLD1 [3] and with SW480 [4] were 0.878 ± 0.03 and 0.989 ± 0.072, respectively.
Take `O=c1oc2ccccc2c(O)c1Cc1c(O)c2ccccc2oc1=O`: the cell viability was 0.959 ± 0.037 with DLD1 [1], 0.979 ± 0.044 in the test on HCT116 and 1.01 ± 0.028 in the test on SW480 [2]. For the same molecule, the entries for the “TCF/Wnt firefly luciferase reporter signal” value in the test on DLD1 [3] and in the test with SW480 [4] were 1.18 ± 0.021 and 1.08 ± 0.05, respectively.
The corresponding values for `CCOC(=O)c1c(C)cc(O)cc1O` are 1.11 ± 0.085, 1.01 ± 0.09, 1.07 ± 0.014, 1.06 ± 0.14 and 1.08 ± 0.042.
The like results for `COCCc1ccc(OCC(O)CNC(C)C)cc1` (stereo not given) were, in that order, 1.14 ± 0.057, 0.959 ± 0.025, 1.01 ± 0.018, 1.14 ± 0.042 and 1.055 ± 0.0071.
